Assay outcomes deposited in PubChem BioAssay by several laboratories.
This is a sample that favours compounds with a hit; in the whole collection about 2.2% have one here.
TROY NFkB inh = blocks TROY-dependent signaling in reporter cells | actives 0.98% (n = 360,000) | Q293 LMP1-TROYcd NF-kB luciferase reporter, 4 h | inhibition, % at 10 µM;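 active means compounds whose plate-normalised and pattern-corrected inhibition of the luciferase reporter signal at the single screening dose is 50% or more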
LGR2 antag = blocks bursicon-induced cAMP signaling via Drosophila LGR2; HEK293 LGR2, CRE-luciferase, bursicon-stimulated, 4 h; inhibition, % at 9.99 µM; actives 0.35% (n = 380,000);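 active means drop in luminescence signal, shown as inhibition above about 50% in the replicate tests, limit read from the data, passing the limit was not always enough; inconclusive means probably only some replicates passing the limit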;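 further: agonist challenge used bursicon conditioned medium at about half maximal strength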
HSP90 refold inh = blocks HSP90-mediated luciferase refolding in reticulocyte lysate. Rabbit reticulocyte lysate, luciferase refolding luminescence, 3 h. inhibition, % at 5.6 µM. actives 0.91% (n = 290,000). AID 1789;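 active means inhibition above the screen-wide mean plus 3 SD, computed separately per campaign, cut at about 16% in these data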;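 further: inhibitors lower the luminescence because luciferase stays unfolded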
TWEAK Fn14 block = TWEAK-Fn14 signaling inhibition; TWEAK-stimulated Fn14 reporter cells, luciferase luminescence, 8 h; inhibition, % at 10 µM; actives 2% (n = 360,000); in the data active means inhibition above about 50%
Hits are given with their value; - = inactive; ? = inconclusive; . = not tested or not shown.

SMILES	TROY NFkB inh	LGR2 antag	HSP90 refold inh	TWEAK Fn14 block
COCC(=O)N1CC2(C1)[C@H](c1ccc(-c3ccccc3)cc1)[C@@H](CO)N2C(=O)COC	.	-	.	.
Cc1ccc2nc(C(F)(F)F)c(C#N)c(N)c2c1	53	65	-	64
Cc1ccccc1-c1ccc([C@H]2[C@@H](CO)N3CCCCN(C(=O)NC4CCCC4)C[C@H]23)cc1	.	-	.	.
COc1ccc(N2CCN(c3nc(NCCc4ccc(OC)c(OC)c4)nc(OC)n3)CC2)cc1	57.0	.	-	-
c1ccc(-c2cnc(-c3ccccc3)nn2)cc1	-	74	.	-
CC(C)OC(=O)N(C)C[C@@H]1OCc2ccccc2-c2ccccc2C(=O)N([C@@H](C)CO)C[C@@H]1C	.	-	.	.
O=c1cc(-c2ccccc2)oc2ccc3ccccc3c12	74.7	101.2	.	93.2
Cc1cc(C)c(C)c(S(=O)(=O)N2CCN(c3ncnc4ccccc34)CC2)c1C	58	79	.	93
O=C(Nc1ccccc1)N1CC(=O)N2[C@H](CO)[C@@H](c3ccc(C#CC4CCCC4)cc3)[C@@H]2C1	.	-	.	.
C[C@H]1CN([C@@H](C)CO)C(=O)c2cccc(NC(=O)Nc3ccc(F)cc3)c2O[C@@H]1CN(C)C(=O)Nc1ccc(F)cc1	.	-	.	.
C[C@@H]1CN([C@@H](C)CO)C(=O)c2cc(NS(=O)(=O)c3ccc(Cl)cc3)ccc2O[C@H]1CN(C)C(=O)Nc1ccc(F)cc1	.	-	.	.
COC(=O)Nc1nc2c(s1)CCCC2	-	.	-	-
COc1ccc(NC(=O)Nc2ccc3c(c2)C(=O)N([C@@H](C)CO)C[C@@H](C)[C@H](CN(C)C(=O)C2CCCCC2)OCCCC[C@@H](C)O3)cc1	.	-	.	.
O=C(C=Cc1cccs1)c1cccs1	-	-	.	-
COc1ccccc1C#Cc1cnc2c(c1)C(=O)N([C@@H](C)CO)C[C@@H](C)[C@@H](CN(C)C(=O)c1ccc3c(c1)OCO3)O2	.	-	.	.
CCCc1ccc(C(C)NC(=S)NCc2ccc(F)cc2)cc1 (stereo unspecified)	56	-	-	-
C[C@H]1Cn2cnc(C(=O)Nc3cccc(Cl)c3)c2C(=O)N1	52	-	.	71
O=C(Nc1ccccc1)N1CCNCC1	90	-	-	-
CCCNC(=O)N1[C@H](C#N)[C@H](c2ccccc2-c2cccc(C)c2)[C@@H]1CO	.	-	.	.
O=C1C=C(Nc2ccc(O)cc2)C(=O)c2ccccc21	-	-	-	-
C#CCN(C[C@@H]1[C@@H](OC(=O)NC2CCCC2)[C@@H](OC(=O)NC2CCCC2)Cn2c(=O)ccc(=O)n21)S(=O)(=O)c1ccc(C)cc1	-	66	.	72
Cc1nc([N+](=O)[O-])c(Sc2nc3ccccc3[nH]2)n1Cc1ccccc1	-	-	-	57
O=[N+]([O-])c1cc([N+](=O)[O-])c2oc(-c3ccccc3)c(Br)c2c1O	68.6	.	-	-
Cc1ccc(C(=O)CSc2nnc3c4ccccc4nc(C(C)(C)C)n23)cc1	52	-	-	-
COc1ccc(C/C(C)=N/NC(=S)Nc2ccc(C(C)C)cc2)cc1	-	-	-	-
SMILES	TROY NFkB inh	LGR2 antag	HSP90 refold inh	TWEAK Fn14 block
COc1cccc(C#Cc2ccc([C@@H]3[C@@H](CO)N4C(=O)CN(C(C)=O)C[C@@H]34)cc2)c1	.	-	.	.
CC(=O)N1CCCCN2[C@@H](CO)[C@H](c3ccc(-c4cccc(C)c4)cc3)[C@@H]2C1	.	-	.	.
N#Cc1ccc(C(=O)Nc2nnc(-c3cccs3)o2)cc1	-	-	-	-
COc1ccc(OC)c(NC(=O)C(=O)NCCC2=CCCCC2)c1	-	-	-	78
C/C(=N\Nc1ccc(F)cc1F)c1ccc(N2CCOCC2)cc1	-	-	-	-
CC(=O)c1ccc(NC(=O)COC(=O)c2c3c(nc4ccccc24)/C(=C\c2cccs2)CCC3)cc1	-	-	-	57
C=CCNC(=O)COc1ccccc1C#N	-	-	-	-
Cc1ccc(NC(=O)/C=C/c2ccc([N+](=O)[O-])s2)cc1	-	-	-	50.5
O=C(NCC1CCCO1)c1cccc2c1C(=O)c1ccc(N3CCC(Cc4ccccc4)CC3)cc1S2(=O)=O (stereo unspecified)	56	.	.	90
Cn1ccc2cc(-c3ccc4ncnc(NCc5cccs5)c4c3)ccc21	-	.	.	55
Cn1c(=O)oc2cc(S(=O)(=O)N3CCCC(C(=O)NCCN4CCOCC4)C3)ccc21 (stereo unspecified)	-	-	30	-
O=C(CSc1ccc2nnc(CCNC(=O)c3ccccc3)n2n1)NCc1ccccc1	-	-	-	-
O=C(c1ccc(Cl)nc1)N1CCc2ccccc2C1	.	-	-	79
CNC(=O)c1nnsc1S(=O)c1ccc(Cl)cc1 (stereo unspecified)	60	102	-	63
COc1cc(C2/C(=C(\O)c3ccc4c(c3)CC(C)O4)C(=O)C(=O)N2CC2CCCO2)cc(OC)c1OC (stereo unspecified)	-	-	-	-
C=CC[C@@H](CC(=O)N(CCO)Cc1ccccc1)C(=O)NC[C@H](OC(=O)[C@@H](CC=C)Cc1ccc(F)cc1)c1ccccc1	-	-	.	51.8
N#Cc1cc(-c2ccccc2)nc(NN)n1	-	.	-	-
Cc1cccc(NC(=O)/C=C/c2ccc([N+](=O)[O-])s2)c1	-	-	-	85.0
COc1ccc(CCNC(=O)Cc2ccc(Cl)cc2)cc1OC	-	-	-	-
C[C@@H]1CN([C@@H](C)CO)C(=O)c2cc(NC(=O)CCCN(C)C)ccc2O[C@H]1CN(C)S(=O)(=O)c1cn(C)cn1	.	-	.	.
Cc1c(C(=O)NCC2COc3ccccc3O2)oc2ccc(S(=O)(=O)N3CCOCC3)cc12 (stereo unspecified)	-	.	-	57
COCC(=O)Nc1ccc2c(c1)[C@@H]1C[C@H](CC(=O)NCC(F)(F)F)O[C@H](CO)[C@@H]1O2	.	-	.	.
O=C(Nc1ccc(N2CCCCC2)c(Cl)c1)c1cccnc1	-	.	-	-
O=C(C1CC(=O)N(c2ccc3c(c2)OCCO3)C1)N1CCN(S(=O)(=O)c2ccccc2F)CC1 (stereo unspecified)	-	-	.	83
COc1cccc(CNc2nc3cc(-c4cccc(Cl)c4)sc3c(=O)n2C)c1OC	-	-	.	50
SMILES	TROY NFkB inh	LGR2 antag	HSP90 refold inh	TWEAK Fn14 block
CCCOc1ccccc1N/C(=N/c1nc(C)cc(C)n1)NC(=O)COc1ccc(OC)cc1	-	.	-	53
CCc1ccc(C(=O)COC(=O)c2n[nH]c3ccccc23)cc1	-	-	-	62
OCCN(CCO)c1ccc2ccccc2c1	-	-	-	-
COc1ccc(/C=C/c2noc(-c3ccccc3O)n2)cc1	-	-	-	56
Cc1cc(N2CCN(C)CC2)nc2ccc(NC(=S)N3CCCCC3)cc12	54	-	-	-
C[C@H](CO)N1C[C@H](C)[C@H](CN(C)C(=O)Nc2ccccc2)Oc2c(NS(=O)(=O)c3ccc(F)cc3)cccc2C1=O	.	-	.	.
CC(C)C[C@H]1CNC(=S)N1C[C@H]1CCCN1C[C@H](Cc1ccc(O)cc1)N1C[C@H](Cc2ccc(O)cc2)N(CC2CCCCCC2)C1=S	-	-	.	60
Oc1ccccc1N1CCN(c2ncnc3scc(-c4ccccc4)c23)CC1	-	-	-	56
CCN1C/C(=C/c2cccc([N+](=O)[O-])c2)C(=O)/C(=C/c2cccc([N+](=O)[O-])c2)C1	-	84	-	95
O=C(C[C@H]1CC[C@H](NC(=O)c2ccncc2)[C@H](CO)O1)NCC1CC1	.	-	.	.
O=C(O)c1ccccc1C(=O)NCCc1ccc(Cl)cc1	-	-	-	-
COc1ccc(-n2nc(C(=O)N3CCCCC3)c(C)c(C#N)c2=O)cc1	-	-	-	-
